Only some compounds are listed: those with a hit (about 0.56% of all), similar ones and a draw of the others.
Bcl-2 Bim block = human Bim-Bcl-2 interaction inhibition; P10415; Bead-based flow cytometry, Bim peptide-Bcl-2 binding; inhibition, % at 10 µM; 190,000 tested, 0.06% active; in the data active = inhibition above about 40%;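 note: 0% = no compound wells with probe peptide and 100% = reference peptide inhibitor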
Target sequence (P10415 whole entry, looked up): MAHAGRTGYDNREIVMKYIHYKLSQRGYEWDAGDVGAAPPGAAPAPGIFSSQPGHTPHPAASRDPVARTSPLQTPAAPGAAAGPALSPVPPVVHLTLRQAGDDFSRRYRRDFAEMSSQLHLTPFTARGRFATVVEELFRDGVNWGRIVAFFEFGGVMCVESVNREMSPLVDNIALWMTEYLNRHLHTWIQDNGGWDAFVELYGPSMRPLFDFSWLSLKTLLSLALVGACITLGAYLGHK
Bcl-XL Bim block = inhibitors of Bim-Bcl-XL interaction, human. Q07817. Bim peptide-Bcl-XL binding, bead flow cytometry, fluorescence. inhibition, % at 10 µM. 190,000 tested, 0.04% active. AID 1007
Target sequence (Q07817 whole entry, looked up): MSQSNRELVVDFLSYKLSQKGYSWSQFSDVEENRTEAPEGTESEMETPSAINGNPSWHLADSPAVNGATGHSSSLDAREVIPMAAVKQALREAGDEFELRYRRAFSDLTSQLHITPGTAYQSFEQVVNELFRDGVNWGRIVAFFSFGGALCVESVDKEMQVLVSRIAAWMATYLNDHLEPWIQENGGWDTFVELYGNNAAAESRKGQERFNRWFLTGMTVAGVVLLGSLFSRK
Bim-Bcl-B = inhibitors of Bim-Bcl-B interaction, human; inhibition, % at 10 µM; AID 951; Q9HD36; bead-based flow cytometry, Bim peptide-Bcl-B binding; 190,000 tested, 0.073% active;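 note: 0% = tracer peptide without compound and 100% = reference inhibitor peptide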
Arbovirus inh = blocks arbovirus infection; AID 1251; 200,000 tested, 0.37% active; inhibition, % at 10 µM; arbovirus infection cell-based antiviral screen; in the data active = inhibition above about 30%
Bcl-W Bim block = human Bim-Bcl-W interaction inhibition | Q92843 | bead-based flow cytometry, Bim peptide-Bcl-W binding | inhibition, % at 10 µM | 190,000 tested, 0.02% active | AID 952;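 note: 0% = bound tracer without compound and 100% = peptide blocker; higher means less fluorescent Bim peptide bound to Bcl-W beads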
Bim-Bfl-1 = disrupts Bim binding to human Bfl-1; Q16548; Bead-based flow cytometry, Bim-Bfl-1 binding inhibition; inhibition, % at 10 µM; 190,000 tested, 0.12% active; AID 1008;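 note: 0% = wells without compound plus tracer and 100% = blocker peptide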
An asterisk follows results filed as active. Cut-off read from the data, not from the text of the source, unless noted: active = inhibition above about 40%.

SMILES | Bcl-2 Bim block | Bcl-XL Bim block | Bim-Bcl-B | Arbovirus inh | Bcl-W Bim block | Bim-Bfl-1
COc1cc(CNc2ccc(N3CCCC3)cc2)ccc1OCc1ccccc1F | 10.0 | 1.0 | -11.0 | -6.2 | 20.0 | 27.0
CCC(=O)OCCNc1cc(Sc2nc3ccccc3s2)c2nonc2c1[N+](=O)[O-] | 2.0 | 3.0 | 6.0 | -45.7 | 9.0 | 54.0*
Cc1ccsc1C1C=C(c2cccc(Br)c2)Nc2ncnn21 (configuration not stated) | -4.0 | -1.0 | -2.0 | -0.8 | -1.0 | 7.0
O=C(NCc1cccnc1)c1nn2cccnc2c1Cl | -1.0 | 0.0 | -2.0 | 1.0 | 3.0 | -3.0
COC(=O)c1ccc(NC(C)=O)cc1O | -1.0 | -2.0 | -3.0 | 0.1 | 0.0 | -6.0
COc1ccc(-c2nc(NC(=O)Cn3cnnn3)sc2C)cc1 | 2.0 | -2.0 | -3.0 | 13.1 | 0.0 | -2.0
Cc1ccc(/C=C/C2=Cc3c(sc(NC(=O)CSc4n[nH]c(N)n4)c3C#N)C(C)(C)C2)o1 | 19.0 | 16.0 | 7.0 | 28.0 | 26.0 | 47.0*
C/C(=N\NC(=O)C1CC1)c1ccccc1O | -6.0 | -3.0 | -6.0 | 0.2 | -4.0 | -7.0
O=C(COc1ccc(Br)cc1CO)Nc1ccccc1 | -1.0 | 1.0 | 0.0 | 2.4 | 2.0 | 2.0
COc1cccc(C(=O)NN2CC(O)=C(c3nc4ccccc4n3C)C2=N)c1 | -1.0 | -2.0 | 0.0 | 1.1 | 2.0 | 1.0
O=C(CSc1nc(-c2ccc(F)cc2)cs1)NCCN1C(=O)CSC1=O | 6.0 | 3.0 | 6.0 | -0.9 | 9.0 | 9.0
Nc1ccn([C@@H]2O[C@H](CO)[C@@H](O)C2O)c(=O)n1 (some centres not stated) | -1.0 | -2.0 | 0.0 | -11.8 | 0.0 | -1.0
COC(=O)Cc1cc(=O)[nH]c(Nc2nc3ccccc3o2)n1 | -5.0 | 4.0 | -2.0 | -4.4 | 13.0 | 64.0*
Cc1ccc(NCC(=O)c2ccccc2)cc1Cl | 13.0 | 13.0 | 5.0 | -6.9 | 0.0 | 9.0
Nc1nc2ccccc2n1/N=C/c1cccnc1 | 3.0 | -3.0 | -4.0 | -6.0 | -2.0 | -4.0
COc1cc(/C=C2\SC(=O)N(c3ccc(Cl)cc3)C2=O)cc([N+](=O)[O-])c1O | 1.0 | 0.0 | 0.0 | 57.2* | 0.0 | 0.0
O=C(c1cc(-c2ccco2)nc2ccccc12)N1CCN(c2ccc(F)cc2)CC1 | 4.0 | -5.0 | -9.0 | 13.1 | 2.0 | 8.0
CS(=O)(=O)Nc1ccc(C2=NN(S(C)(=O)=O)C(c3ccc4c(c3)OCO4)C2)cc1 (configuration not stated) | -4.0 | -8.0 | -9.0 | -8.7 | -3.0 | -8.0
Cc1cc(N2CCN(S(=O)(=O)c3ccc(Cl)c(Cl)c3)CC2)c2ccccc2n1 | 0.0 | 0.0 | 0.0 | -11.8 | -2.0 | 2.0
COC(=O)c1ccccc1NC(=O)c1ccc(COc2ccc(C)c(C)c2)o1 | -1.0 | 2.0 | 3.0 | 48.0* | 1.0 | 1.0
CCOC(=O)C1CCCN(Cc2ccccc2Cl)C1 (configuration not stated) | 0.0 | -1.0 | -3.0 | 87.7* | 4.0 | -7.0
CCOc1ccc(-n2c(SCC(=O)Nc3cc(OC)c([N+](=O)[O-])cc3C)nc3ccccc32)cc1 | 0.0 | 0.0 | -6.0 | 53.9* | -2.0 | 1.0
CCOCCCNC(=O)C(NC(=O)Cc1cccs1)c1ccc(Cl)cc1 (configuration not stated) | 0.0 | -2.0 | -2.0 | 3.4 | 0.0 | -3.0
COc1cc(C(=O)OCC(=O)NCCN2C(=O)CSC2=O)ccc1OCc1c(C)noc1C | 0.0 | -2.0 | 4.0 | 0.4 | -1.0 | 2.0
Cc1ccc(N=C2NC(=O)/C(=C/C=C/c3ccco3)S2)cc1 | 20.0 | 4.0 | 0.0 | 25.4 | 15.0 | 52.0*
CCOC(=O)c1ccc(NC(=O)CSCCC(=O)O)cc1 | 90.0* | 61.0* | 84.0* | 1.6 | 62.0* | 50.0*
O=C(COc1ccc(Cl)cc1)Nc1ncc([N+](=O)[O-])s1 | 1.0 | -1.0 | 4.0 | 30.5* | -4.0 | 5.0
COc1ccc(C2=CC(c3ccc(Cl)cc3)n3cnnc3N2)cc1OC (configuration not stated) | 1.0 | 0.0 | 0.0 | 49.7* | 0.0 | 1.0
Cc1ccc(-c2cc(-c3ccccc3Cl)c(C#N)c(N)n2)o1 | 2.0 | 0.0 | -3.0 | 22.1 | 3.0 | 25.0
CC1(c2ccc([N+](=O)[O-])cc2)CC(C)(C)N(C(=O)c2ccccc2)c2ccccc21 (configuration not stated) | -3.0 | -6.0 | -8.0 | 33.6* | -6.0 | -3.0

Compound activity as filed in PubChem BioAssay.
